Compounds without any hit were thinned out: in the full panel of roughly 83,000, 20% have a hit.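 Each cell line was grown in a 96-well plate and treated with one concentration of compound for 48 hours. Values below 10 were considered active.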 A number with no mark means an inactive call. Calls of active or inactive are those of the source.
Key:
Test in all cases: NCI-60 one-dose screen, 48 h (100 = growth as untreated, 0 = no growth, -100 = all killed)
Conditions in all cases: 10 µM unless noted
[1] = test system: DU-145 prostate
[2] = test system: K-562 leukemia
[3] = test system: MDA-MB-231 breast
[4] = test system: RXF 393 renal
[5] = test system: SF-268 CNS
[6] = test system: SF-295 CNS
[7] = test system: SF-539 CNS
[8] = test system: UACC-257 melanoma
[9] = test system: M14 melanoma
[10] = test system: MALME-3M melanoma

Row | Compound | growth [1] [%] | growth [2] | growth [3] | growth [4] [%] | growth [5] | growth [6] | growth [7] | growth [8] [%] | growth [9] | growth [10]
1 | O=C(O)CNC(=O)C1(N2C(=O)c3ccccc3C2=O)CCCC1 | 124 | 96.2% | 101% | 95.7 | 116% | 102% | 118% | 109 | 105% | –
2 | CCCCCCCCCCCCC1CCCC(C)C1 (stereo not given) | 109 | – | 105% | 109 | 110% | 90.1% | 118% | – | 106% | 93.3%
3 | C[N+]1(C)C2CC[C@@H]1CC(OC(=O)C(O)c1ccccc1)C2 (stereo not given in full) | 127 | – | 107% | 111 | 114% | 104% | 108% | 110 | 105% | 94.1%
4 | C(=C1c2ccccc2-c2ccccc21)c1ccccn1 | 106 | 19.6% | 62.2% | 80.6 | 82.7% | 71.3% | 72.2% | 91.1 | 33.4% | –
5 | COc1cc(/C=N/NC(=O)c2ccc(C(F)(F)F)nc2Nc2ccc(Cl)cc2C)ccc1O | – | 15.2% | 53.1% | – | 34.9% | 7.59% (active) | 30.4% | 57.2 | 50.9% | 15.1%
6 | O=C(COc1ccc(/C=C2\Oc3ccc4ccccc4c3C2=O)cc1)c1ccc([N+](=O)[O-])cc1 | – | 79.4% | 94.9% | – | 96.9% | 105% | 65.6% | 94 | 92.8% | 85.8%
7 | c1ccc2nc(N/N=C3\CCCCC3C3CCCCC3)ccc2c1 (stereo not given) | – | 12.3% | 60.8% | – | 66.8% | 25.9% | 58.8% | 72.1 | 72.1% | 46.6%
8 | COc1ccc(OC)c2c1CCC1(C2)NC(=O)NC1=O (stereo not given) | – | 105% | 98.8% | 108 | 133% | 113% | 95.1% | – | 105% | 96.5%
9 | O=C(Nc1nc2ccc(OC(F)(F)F)cc2s1)c1ccc(F)cc1 | – | 9.01% (active) | 27.1% | 48.5 | 8.27% (active) | 4% (active) | 21.5% | 22.3 | 37.3% | 10.9%
10 | O=C(N/N=C/c1ccc(Cl)cc1Cl)c1ccccc1Nc1cccc(C(F)(F)F)c1 | – | 35.3% | 48.9% | – | 112% | 24.4% | -93% (active) | 83.6 | 95.6% | 92.5%
11 | COc1ccc2c(c1)C(=Nc1cc(OC)c(OC)c(OC)c1)C(=O)N2 | – | 102% | 103% | – | 98% | 171% | 103% | 102 | 101% | 90.8%
12 | Cc1ccc(-c2cc(-c3ccccc3)n(-c3ccccc3)n2)cc1 | – | 81.2% | 112% | – | 98.3% | 156% | 115% | 98.1 | 110% | 87.6%
13 | CC(=O)Nc1cc(C(c2ccccc2)c2ccccc2)cc(C(c2ccccc2)c2ccccc2)c1C | – | 35.3% | 69.8% | – | 53.5% | 54.9% | 77.3% | 64.8 | 79.2% | 75.2%
14 | CC(=O)c1ccccc1NC(=O)C(C)(c1ccccc1)c1ccccc1 | – | 72.5% | 88.8% | – | 92.6% | 86.1% | 105% | 85.9 | 99.9% | 83%
15 | O=C(COc1cccc(/C=C2\Oc3ccc4ccccc4c3C2=O)c1)c1ccc([N+](=O)[O-])cc1 | – | 67.3% | 83.3% | – | 85.6% | 117% | 46.5% | 102 | 79.4% | 67.2%
16 | COc1ccc(C(=O)COc2cccc(/C=C3\COc4ccc5ccccc5c4C3=O)c2)cc1 | – | 47.8% | 53.7% | – | 83.8% | 107% | 16% | 79.4 | 91.2% | 72%
17 | CCOC(=O)c1sc(NC(=O)COc2cccc(/C=C3\CCc4cc(OC)ccc4C3=O)c2)nc1C | – | 5.6% (active) | 89.2% | – | 69.4% | 90.3% | 26.4% | 84.2 | 89% | 77.1%
18 | O=C(N/N=C/c1cccc(O)c1)c1ccc(C(F)(F)F)nc1Nc1cccc(C(F)(F)F)c1 | – | 5.13% (active) | -26.8% (active) | – | 17.6% | -39.3% (active) | 7.23% (active) | 19.6 | 35.7% | 1.33% (active)
19 | CCCCN1c2nc3ccccc3cc2Sc2cc3ccccc3nc21 | – | 99.4% | 76.4% | – | 91.7% | 768% | 100% | 104 | 103% | 117%
20 | COc1cc2c(cc1OC)C(=O)/C(=C/c1cccc(OCC(=O)c3ccccc3)c1)C2 | – | 43.8% | 97.9% | – | 94.9% | 104% | 78.2% | 95.4 | 96.3% | 145%
21 | COc1ccc2nc(N/N=C(\C)c3ccccn3)cc(C)c2c1 | – | -51.5% (active) | -63.1% (active) | – | -2.13% (active) | -81.2% (active) | -90.6% (active) | 16.7 | -78.7% (active) | -24% (active)
22 | O=C(COc1ccc(/C=C2\Oc3ccc4ccccc4c3C2=O)cc1)c1ccc(Cl)cc1 | – | 89.7% | 113% | – | 97.6% | 96.9% | 93.1% | 103 | 95% | 110%

Row | Compound | growth [1] [%] | growth [2] | growth [3] | growth [4] [%] | growth [5] | growth [6] | growth [7] | growth [8] [%] | growth [9] | growth [10]
23 | c1ccc(N2c3nc4ccccc4cc3Sc3cc4ccccc4nc32)nc1 | – | 85.7% | 68.4% | – | 80.8% | 96.1% | 111% | 87.8 | 109% | –
24 | COc1ccc(C(=O)COc2ccc(/C=C3\Oc4ccc5ccccc5c4C3=O)cc2)cc1 | – | 83% | 97% | – | 104% | 102% | 72.5% | 98.3 | 99.5% | 85.5%
25 | COc1ccc(CCN2C(=O)CCC3=C2CCCC3=O)cc1OC | – | 106% | 89.9% | 113 | 136% | 112% | 103% | – | 99.1% | 91.7%
26 | C=C(CN1CCc2c([nH]c3ccccc23)C1)c1ccc(C(=O)Nc2ccon2)cc1 | – | 44.2% | 78.6% | – | 97.1% | 114% | 90% | 97.3 | 95.6% | 129%
27 | CCOC(=O)c1sc(NC(=O)COc2ccc(/C=C3\CCc4cc(OC)ccc4C3=O)cc2)nc1C | – | 71.7% | 94.1% | – | 80.1% | 118% | 95.1% | 93.7 | 106% | –
28 | COc1ccc(CNC(=O)c2c(C)n([O-])c3ccc(OC)cc3[n+]2=O)cc1 | – | 90.8% | 111% | – | 103% | 239% | 118% | 109 | 107% | 98.6%
29 | Cc1ccc(S(=O)(=O)NCCN2c3nc4ccccc4cc3Sc3cc4ccccc4nc32)cc1 | – | 87.9% | 36.8% | – | 52.4% | 93.8% | 11.7% | 54.7 | 77.4% | 128%
30 | O=C(COc1cccc(/C=C2\Cc3ccccc3C2=O)c1)c1ccc(Cl)cc1 | – | 100% | 84.1% | – | 117% | 124% | 95.6% | 96.4 | 105% | 90%
31 | COc1ccc(/C=C/C(=O)c2cccc(NS(C)(=O)=O)c2)cc1 | 42.6 | – | 80.5% | – | 82% | 92.1% | 94.7% | – | 97.3% | 112%
32 | COc1ccc(C(=O)COc2cccc(/C=C3\CSc4ccc(Cl)cc4C3=O)c2)cc1 | – | 22.1% | 76.2% | – | 91% | 95.9% | 104% | 89.3 | 102% | –
33 | O=C(NCCCl)NCCN1c2nc3ccccc3cc2Sc2cc3ccccc3nc21 | – | 21.5% | 39.5% | – | 44.2% | 409% | 38.3% | 65.8 | 69.2% | 60.4%
34 | COc1ccc(CNC(=O)c2c(C)n([O-])c3cc(F)c(F)cc3[n+]2=O)cc1 | – | 46.5% | 76.3% | – | 88.7% | 57.1% | 96.9% | 98 | 90.5% | 111%
35 | COc1ccc(Cl)cc1Nc1nc(C(F)(F)F)ccc1C(=O)N/N=C/c1c(Cl)cccc1Cl | – | 33.8% | 46.3% | – | 65% | 13.8% | 20.6% | 60.9 | 71.3% | 69.3%
36 | Oc1ccccc1/C=N/N1CCCCCC1 | 108 | – | 96.1% | 101 | 99.9% | – | 113% | 129 | 118% | –
37 | O=C(COc1cccc(/C=C2\Oc3ccc4ccccc4c3C2=O)c1)c1ccc(Cl)cc1 | – | 122% | 84.7% | – | 88.8% | 104% | 68.2% | 95.6 | 83.6% | 69.4%
38 | COc1cccc(C2=NN(C(C)=O)C(c3cc(OC)c(OC)c(OC)c3)C2)c1 (stereo not given) | – | 9.66% (active) | 41.3% | – | 38.6% | 193% | 7.59% (active) | 48.3 | 16.8% | 65.9%
39 | COc1ccc(CNC(=O)c2c(C)n([O-])c3ccccc3[n+]2=O)cc1 | – | 94.9% | 103% | – | 99.7% | 111% | 112% | 90.4 | 104% | 153%
40 | CC(=O)Nc1ccc(C(=O)COc2cccc(/C=C3\CCc4ccccc4C3=O)c2)cc1 | – | 36.8% | 90% | – | 90.1% | 486% | 96.7% | 89.8 | 104% | 19.6%
41 | COc1ccc2c(c1)CC/C(=C\c1ccc(OCC(=O)Nc3nc4ccccc4s3)cc1)C2=O | – | 84.7% | 82.5% | – | 89.6% | 95% | 73.7% | 96.5 | 89% | 92.5%
42 | Cc1cc(Cl)ccc1Nc1nc(C(F)(F)F)ccc1C(=O)N/N=C/c1ccc(Cl)cc1 | – | 5.71% (active) | -22.5% (active) | – | 10.4% | -41.8% (active) | 0.0279% (active) | 16.6 | 0.962% (active) | -0.888% (active)
43 | CC(=O)Nc1ccc(C(=O)COc2ccc(/C=C3\CCc4ccccc4C3=O)cc2)cc1 | – | 80.4% | 103% | – | 93.6% | 104% | 115% | 98.9 | 115% | –
44 | O=C(Nc1ccc(Cl)cc1)Nc1nc2ccc(OC(F)(F)F)cc2o1 | – | 60.7% | 109% | 78.9 | 123% | 70.1% | 104% | 114 | – | 128%
